# This is a sample that favours compounds with a hit; in the whole collection about 12% have one here.
# HP1b binding inh = HP1-beta chromodomain-methylated histone interaction inhibition | Potency, µM (series often up to 114 µM), inactives show top-dose activity change, negative = inhibition, actives largely listed as inhibitors | 390,000 tested, 0.56% active | AlphaScreen HP1-beta / biotin-H3K9me3 peptide binding | P83916; note: nearly all actives have a fitted effect of over 70% in size
#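 HP1-beta protein (50 nM final) preincubated 30 min at room temperature with biotinylated H3(1-18)K9me3 peptide (50 nM) in PBS pH 7.4, 0.01% Tween-20, then compound added for 30 min. AlphaScreen streptavidin donor/nickel chelate acceptor beads (10 ug/mL final), 30 min dark, luminescence read.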
# G9a inh = G9a (human) methyltransferase inhibition; Q96KQ7; G9a H3K9 monomethylation, AlphaScreen, 2 h; Potency, µM (series often up to 102 µM), inactives show at the highest dose activity, negative = inhibition, usual class: inhibitors; 350,000 tested, 8.8% active; note: % is set by controls: 0 for no effect and ±100 for the full control effect; nearly all actives have a fitted effect of over 75% in size
#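 Readings reflect AlphaScreen signal from monomethyl-H3K9 antibody detection. HMT at 20 nM; substrate b-H3K9 500 nM; cofactor SAM 20 uM; 2 h RT reaction; compounds tested as titrations in qHTS with 15 min preincubation.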
# JMJD2A Tudor = blocks the human JMJD2A Tudor domain. AlphaScreen JMJD2A-Tudor / H3K4me3 peptide binding. 390,000 tested, 4.4% active. Potency, µM (doses to about 114 µM), for inactives: at the top dose activity change, negative = inhibition, usual class: inhibitors. O75164; note: % is set by controls: 0 for no effect and ±100 for the full control effect; nearly all actives have a fitted effect of over 50% in size
# BAZ2B block = blocks human BAZ2B; AlphaScreen BAZ2B-H3K14Ac peptide displacement; Potency, µM (series often up to 114 µM), for the others: top-dose activity change, negative = inhibition, usual class: inhibitors; Q9UIF8; AID 504333; 360,000 tested, 4.4% active; note: % is set by controls: 0 for no effect and ±100 for the full control effect; nearly all actives have a fitted effect of over 60% in size
# Target sequence (Q9UIF8 whole entry, looked up): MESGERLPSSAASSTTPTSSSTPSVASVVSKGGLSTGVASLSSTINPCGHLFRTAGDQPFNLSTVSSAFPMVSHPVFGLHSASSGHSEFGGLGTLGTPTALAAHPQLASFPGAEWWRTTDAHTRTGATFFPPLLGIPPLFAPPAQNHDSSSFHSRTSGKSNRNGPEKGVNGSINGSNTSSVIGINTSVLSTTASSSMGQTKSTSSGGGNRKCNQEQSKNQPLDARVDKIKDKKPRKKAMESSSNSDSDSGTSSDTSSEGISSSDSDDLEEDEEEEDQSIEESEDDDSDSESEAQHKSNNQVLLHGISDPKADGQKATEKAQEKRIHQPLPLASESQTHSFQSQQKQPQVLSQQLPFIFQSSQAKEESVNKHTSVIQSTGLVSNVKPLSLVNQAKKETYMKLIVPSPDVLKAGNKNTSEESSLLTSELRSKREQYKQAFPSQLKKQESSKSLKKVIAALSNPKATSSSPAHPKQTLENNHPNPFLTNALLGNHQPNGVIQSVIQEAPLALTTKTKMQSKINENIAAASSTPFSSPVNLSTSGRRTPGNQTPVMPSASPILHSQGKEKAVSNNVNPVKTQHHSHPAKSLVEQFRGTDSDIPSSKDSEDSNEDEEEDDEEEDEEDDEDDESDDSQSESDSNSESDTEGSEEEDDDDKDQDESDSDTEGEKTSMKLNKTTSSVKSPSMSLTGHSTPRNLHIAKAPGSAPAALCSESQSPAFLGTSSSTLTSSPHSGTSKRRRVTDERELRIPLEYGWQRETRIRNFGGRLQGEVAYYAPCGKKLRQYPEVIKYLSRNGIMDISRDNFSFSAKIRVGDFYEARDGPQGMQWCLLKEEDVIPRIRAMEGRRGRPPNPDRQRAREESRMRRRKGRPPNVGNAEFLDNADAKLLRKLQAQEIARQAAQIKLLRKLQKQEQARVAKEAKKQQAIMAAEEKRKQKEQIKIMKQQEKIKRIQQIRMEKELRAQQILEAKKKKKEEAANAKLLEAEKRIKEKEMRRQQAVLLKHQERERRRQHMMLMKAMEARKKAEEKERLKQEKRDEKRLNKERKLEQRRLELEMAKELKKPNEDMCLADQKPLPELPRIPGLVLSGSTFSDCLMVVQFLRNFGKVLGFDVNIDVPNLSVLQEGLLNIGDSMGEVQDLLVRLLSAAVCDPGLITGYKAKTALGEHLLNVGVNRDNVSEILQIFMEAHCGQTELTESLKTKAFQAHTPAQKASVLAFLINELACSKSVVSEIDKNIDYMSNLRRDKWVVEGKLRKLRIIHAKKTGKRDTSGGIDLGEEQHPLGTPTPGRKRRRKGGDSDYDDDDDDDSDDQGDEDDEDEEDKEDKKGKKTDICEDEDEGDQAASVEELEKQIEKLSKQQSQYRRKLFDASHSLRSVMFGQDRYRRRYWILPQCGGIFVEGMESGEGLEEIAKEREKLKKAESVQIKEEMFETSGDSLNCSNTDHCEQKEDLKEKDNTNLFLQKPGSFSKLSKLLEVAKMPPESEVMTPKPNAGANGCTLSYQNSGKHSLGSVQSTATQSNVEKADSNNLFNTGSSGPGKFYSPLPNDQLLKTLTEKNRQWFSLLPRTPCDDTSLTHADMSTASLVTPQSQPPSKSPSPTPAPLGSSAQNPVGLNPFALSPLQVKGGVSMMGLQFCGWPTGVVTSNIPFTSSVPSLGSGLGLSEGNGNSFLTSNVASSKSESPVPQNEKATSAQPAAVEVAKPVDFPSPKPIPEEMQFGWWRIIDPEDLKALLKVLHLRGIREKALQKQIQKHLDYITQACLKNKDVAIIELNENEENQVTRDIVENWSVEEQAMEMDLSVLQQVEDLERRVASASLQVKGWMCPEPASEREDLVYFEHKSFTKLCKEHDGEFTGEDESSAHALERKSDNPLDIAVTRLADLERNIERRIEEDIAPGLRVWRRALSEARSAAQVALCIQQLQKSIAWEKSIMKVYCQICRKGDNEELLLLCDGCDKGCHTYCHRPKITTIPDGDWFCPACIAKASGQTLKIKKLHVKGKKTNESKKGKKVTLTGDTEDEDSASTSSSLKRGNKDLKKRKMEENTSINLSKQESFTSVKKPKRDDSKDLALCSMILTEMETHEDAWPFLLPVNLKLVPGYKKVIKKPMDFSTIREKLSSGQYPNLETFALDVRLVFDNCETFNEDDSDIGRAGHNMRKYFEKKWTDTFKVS
#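 Protein-peptide AlphaScreen: BAZ2B 50 nM, b-H3K14Ac 50 nM, 1x PBS pH 7.4 + 0.01% Tween-20. Preincubation 30 min RT; cpd 30 min RT (top 110 uM); beads 20 min RT, light-protected.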
# L3MBTL1 block = inhibitors of human L3MBTL1 | Q9Y468 | AlphaScreen L3MBTL1–H3K9me1 peptide binding | Potency, µM (series often up to 57.1 µM), for inactives: at the highest dose activity, negative = inhibition, usual class: inhibitors | 230,000 tested, 0.66% active; note: % is set by controls: 0 for no effect and ±100 for the full control effect; nearly all actives have a fitted effect of over 60% in size
#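 AlphaScreen assay: L3MBTL1 (50 nM final) was preincubated 30 min at room temperature with biotinylated H3(1-15)K9me1 peptide (75 nM final), then 30 min with library compounds; streptavidin donor and nickel chelate acceptor beads (10 ug/mL final) added, 30 min dark.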
# Sfp PPTase inh = inhibitors of Bacillus subtilis Sfp phosphopantetheinyl transferase | Biochemical Sfp PPTase activity, qHTS | Potency, µM, for inactives: largest response in the series, negative = inhibition, actives largely listed as inhibitors | Q9F4F7 | 310,000 tested, 3.5% active;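 note: the enzyme is Sfp with the accession as filed and its product quenches rhodamine fluorescence; 0% = enzyme reaction without inhibitor and -100% = no enzyme wells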
#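 Compounds were incubated with enzyme (final 15 nM) for 15 min at room temperature before substrate addition started the reaction. Fluorescence at 525 nm excitation, 598 nm emission was recorded immediately and after 30 minutes.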
# Active calls of the source: *; ? = inconclusive; nt = not tested or not shown; [ ] = another dose, or the depositor's remark. Calls come from the whole dose curve; as a rule, active = well fitted curve in the direction sought with a large enough effect; inconclusive = small, poorly fitted or top-dose-only effect, or another doubt; inactive = no such curve, though single readings can be large; an effect the other way counts as inactive or inconclusive. Potency is the fitted concentration of half-maximal effect.
SMILES,HP1b binding inh,G9a inh,JMJD2A Tudor,BAZ2B block,L3MBTL1 block,Sfp PPTase inh
COc1ccc(C(=O)N(Cc2cc(OC)c(OC)c(OC)c2)C2CCS(=O)(=O)C2)cc1Cl (configuration not stated),40%,9%[59 µM],-1%,3%,nt,nt
CCOC(=O)c1ccc(NC(=O)c2c(NCc3cc(OC)c(OC)cc3OC)sc3c2CCCC3)cc1,?,7.1µM*,25µM*,25µM*,nt,nt
COc1ccccc1CNC(=O)CC(c1ccc(C)cc1)N1Cc2ccccc2C1=O (configuration not stated),22%,-1%[59 µM],-11%,-19%,nt,nt
CC[C@H]1C2=C3C(CC[C@H]4C(OC)OC[C@](C)([C@@H]34)N(C(=O)OC(C)(C)C)C2)C(CO)C1CO (some centres not stated),nt,nt,nt,nt,nt,1%
COC(=O)N1C2CC3(C)CC(=O)CC1(C)C3c1ccccc12 (configuration not stated),nt,nt,nt,nt,nt,-1%
CCCCn1c(N)c(N(CCC(C)C)C(=O)c2cc(Cl)nc3ccccc23)c(=O)[nH]c1=O,6%,27%[59 µM],-24%,19%,32%,nt
CC1CCN(c2nn3c(=O)c(C(=O)NCc4ccc(Cl)cc4)cnc3s2)CC1,13%,3%[59 µM],-2%,-2%,nt,nt
COc1ccc(C(c2nnnn2Cc2ccccc2)N2CCN(c3ccccc3)CC2)cc1 (configuration not stated),-1%,-13%[12.7 µM],-35%,79µM*,nt,-8%
O=C(O)c1ncn(Cc2ccc(Br)cc2)c1C(=O)O,47%,4µM*,-99%,32µM*,8%,50µM*
COc1cc(OC)c(N(C)C(=O)C2CCCN(c3ncnc4c3nc3n4CCCCC3)C2)cc1Cl (configuration not stated),7%,-33%[59 µM],-30%,-34%,nt,nt
CCN1CCCc2cc(CN(CCN3CCOCC3)C(=S)Nc3ccc(C)cc3)ccc21,?,13µM*,?,13µM*,nt,17%
Cc1nc2sc(C)c(C)n2c(=O)c1S(=O)(=O)N1CCN(c2ccccc2F)CC1,16%,2%[59 µM],-16%,-22%,nt,nt
CCC(C(=O)NC1CCCCC1)n1c(SCc2cccc(F)c2)nc2ccncc21 (configuration not stated),56%,?,-17%,-9%,0%,-7%
COc1cc2c(cc1OC)C1O[C@](c3ccsc3)(C2)Oc2cc(C)n(Cc3ccccc3)c(=O)c21,nt,13%[2.33 µM],nt,4µM*,nt,7%
Cc1cc2cc(CNC(=O)c3ccc(S(=O)(=O)N4CCCCC4)cc3)ccc2n1C,31%,50µM*,-8%,-32%,nt,?
O=C(/C=C/c1cccc(Cl)c1)c1ccc([N+](=O)[O-])o1,-11%,?,?,10µM*,-3%,nt
O=C(NC(=S)Nc1ccc(Cc2ccncc2)cc1)c1ccccc1,?,?,-34%,?,-24%,-14%
S=c1[nH]nc(COc2ccc(Cl)cc2Cl)n1-c1ccccc1,30%,10µM*,-34%,-30%,1%,11%
CCOc1cc(N2CCOCC2)c(OCC)cc1NC(=O)c1cccc(N(C)C)c1,?,45µM*,?,40µM*,-26%,-1%
CCCCNC(=S)NCc1ccc2c(c1)cc(C)n2C,-7%,?,?,45µM*,-3%,4%
COc1cc2c(cc1N)-c1ccc(N)cc1C2,?,nt,14µM*,nt,nt,nt
Cc1ccc(C)c(-n2c3nc(=O)[nH]c(=O)c-3cc3c(C)nn(-c4ccccc4)c32)c1,41%,4%[59 µM],4%,nt,nt,nt
CN(C(=S)NC(=O)CCCOc1ccc(Cl)cc1Cl)c1ccccc1,3%,?,-6%,1%,nt,50µM*
COc1cc(CN(C(=O)c2ccc(Cl)cc2)C2CCS(=O)(=O)C2)cc(OC)c1OC (configuration not stated),44%,3%[59 µM],-7%,1%,nt,nt
Cc1cccc(N(C(=O)c2snc(C(N)=O)c2N)C(C(=O)NCC2CCCO2)c2cccs2)c1 (configuration not stated),34%,10%,-19%,1%,6%,-2%
SMILES,HP1b binding inh,G9a inh,JMJD2A Tudor,BAZ2B block,L3MBTL1 block,Sfp PPTase inh
Cc1nn(-c2ccccc2)c(Cl)c1/C=N/Nc1ccc(S(=O)(=O)Nc2ccccc2C(=O)O)cc1[N+](=O)[O-],?,20µM*,50µM*,14µM*,?,-21%
CC(C)CN1C(=O)/C(=C(/C#N)C(=O)NC2CCCCC2)c2ccccc21,9%,?,?,?,-6%,7.1µM*
CCOC(=O)c1c(C)c(-c2ccccc2)n(CC(=O)NC2CCCCCC2)c1C,26%,-3%[59 µM],0%,-14%,nt,nt
Cc1nnc(C)n1/N=C/c1ccccn1,39%,5%,3%,-1%,7%,12%
O=S(=O)(c1ccccc1)N1CCC[C@@]2(CCN(c3ccccc3)C2)C1,nt,-25%[12.7 µM],nt,nt,nt,1%
Cc1nc(=S)n(-c2ccccc2)[nH]1,43%,14µM*,7.1µM*,6%,16%,?
CN1CCN(C(=O)c2cc3c(=O)n4ccccc4nc3s2)CC1,-16%,50µM*,-13%,6%,nt,9%
COc1ccc(C2CC(c3ccccc3)=NN2c2ccc(Cl)c(C(=O)O)c2)cc1 (configuration not stated),90%,nt,30%,25%,33%,56µM*
Cc1ccc(CSCc2ccc(C(=O)NCCc3ccc(Cl)cc3)o2)cc1,26%,11%[59 µM],-11%,15%,nt,nt
N=c1n(CCN2CCCCC2)c2ccccc2n1CC(O)c1ccc(Cl)c(Cl)c1 (configuration not stated),25%,18µM*,?,-10%,nt,?
Cc1cc(NS(=O)(=O)c2ccc(NC(=O)Cc3ccc([N+](=O)[O-])cc3)cc2)nc(C)n1,11%,nt,-21%,nt,0%,nt
O=C(CSc1nnc(-c2ccccc2)c(-c2ccccc2)n1)Nc1ncc(Cl)cc1Cl,9%,14µM*,-13%,?,-19%,-26%
N#CC1=C(N)OC2=C(CC/C2=C\c2ccccc2Cl)C1c1ccccc1Cl (configuration not stated),7%,22µM*,?,?,4%,-7%
COC(=O)C1CCN(S(=O)(=O)c2cc3c4c(c2)C(C)C(=O)N4CCC3)CC1 (configuration not stated),11%[57 µM],?,-16%,-24%,nt,nt
CCOc1ccc(Nc2cc(C)nc3nncn23)cc1,8%,-14%[59 µM],-13%,-2%,nt,nt
COc1ccc(CNC(=O)C2CCN(c3nc4ccc(C)cc4[nH]3)CC2)cc1,21%[57 µM],0%[59 µM],4%,4%,nt,nt
COc1ccc(CCn2c(-c3ccc(C(C)(C)C)cc3)n[nH]c2=S)cc1OC,-31%,?,18µM*,-16%,1%[11.4 µM],-5%
CCCC[C@@H]1C[C@H]1C(NC(=O)Cc1ccccc1)c1ccc(Cl)cc1 (some centres not stated),nt,nt,nt,nt,nt,10%
Cc1cc(-c2ccccc2N)n[nH]1,19%,50µM*,-12%,?,-1%,4%
COc1ccc(-n2cc(-c3ccccc3)c3c(N4CCN(CCO)CC4)ncnc32)cc1,-9%,50µM*,?,?,-17%,?
C/C(=C\C(=O)c1ccc(C)o1)Nc1ccc2c(c1)OCO2,-21%,?,?,?,-8%,-3%
